From PubChem BioAssay (NCATS)
Inconclusive results are not listed. A number with no mark means an inactive call. The source made the active and inactive calls. Calls follow the shape of the dose curve; as a rule, active = well fitted inhibition curve with a large enough effect; inconclusive = small, poorly fitted or top-dose-only effect; inactive = flat fitted curve, though single readings scatter.

Experiments:
[1] = Drug repurposing screens with cells derived from glioblastoma tumor samples (AID 1345199); conditions: GBM patient neurospheres viability, ATP luminescence, 48 h; also: nearly all actives have a fitted effect of over 40% in size
How it was run: (§1)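 Primary testing used CD133+ neurospheres from four GBM patients, seven concentrations, 48 h exposure and ATP-based viability; confirmation added three slower-growing patient lines.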

astro = control astrocytes; experiment: as above; conditions: viability, ATP luminescence, 48 h; series mostly up to 45.9 µM
How it was run: as §1

[2] = at 20 µM (top of the series), tumour line C
[3] = at 21.2 µM (top of the series), tumour line B
[4] = at 21.2 µM (top of the series), tumour line D
[5] = at 45.9 µM (top of the series), tumour line B
[6] = at 45.9 µM (top of the series), tumour line D
[7] = at 46 µM (top of the series), tumour line A
[8] = at 46.1 µM (top of the series), tumour line C
% is scaled to controls: 0 for no effect and ±100 for the full control effect; potency is read from the fitted curve at half-maximal effect.

CN1CCc2c(c3ccccc3n2Cc2ccccc2)C1
activity, negative = cell killing [1, 2]: -5.19%
activity, negative = cell killing [1, 3]: -12.3%
activity, negative = cell killing [1, 4]: -14.4%
Potency ([1]; tumour line A): 5.62 µM (active)
Potency (astro): inactive

CC(C)[C@H](N)C(=O)OCC(CO)OCn1cnc2c(=O)[nH]c(N)nc21 (stereo not given in full)
activity, negative = cell killing [1, 5]: -16.2%
activity, negative = cell killing [1, 6]: -11.6%
activity, negative = cell killing [1, 7]: -27%
activity, negative = cell killing [1, 8]: -25.2%
Potency (astro): inactive

O=C(O)/C=C/c1ccccc1
activity, negative = cell killing [1, 5]: -13.6%
activity, negative = cell killing [1, 6]: 12.4%
activity, negative = cell killing [1, 7]: -20.1%
activity, negative = cell killing [1, 8]: 7.51%
Potency (astro): inactive

COC(=O)[C@@H](N)CS
activity, negative = cell killing [1, 5]: 4.89%
activity, negative = cell killing [1, 6]: -8.33%
activity, negative = cell killing [1, 7]: -26.1%
activity, negative = cell killing [1, 8]: 4.09%
Potency (astro): inactive

CC(C)c1nc(N(C)S(C)(=O)=O)nc(-c2ccc(F)cc2)c1/C=C/C(O)CC(O)CC(=O)O (stereo not given)
activity, negative = cell killing [1, 5]: -27.3%
activity, negative = cell killing [1, 8]: -19%
Potency ([1]; tumour line A): 3.55 µM (active)
Potency ([1]; tumour line D): 17.8 µM (active)
Potency (astro): 10 µM (active)

CC(C)(CO)[C@@H](O)C(=O)NCCCC(=O)O
activity, negative = cell killing [1, 5]: 2.97%
activity, negative = cell killing [1, 6]: -4.32%
activity, negative = cell killing [1, 7]: -3.96%
activity, negative = cell killing [1, 8]: -7.77%
Potency (astro): inactive

O=C(NNCNNC(=O)c1ccncc1)c1ccncc1
activity, negative = cell killing [1, 5]: -12%
activity, negative = cell killing [1, 6]: -9.77%
activity, negative = cell killing [1, 7]: -25.1%
activity, negative = cell killing [1, 8]: -23%
Potency (astro): inactive

CN[C@@H]1[C@@H](O)[C@@H](O[C@@H]2[C@@H](O)[C@H](O[C@H]3O[C@H](CN)[C@@H](O)[C@H](O)[C@H]3O)[C@@H](N)C[C@H]2NC(=O)C(O)CN)OC[C@]1(C)O (stereo not given in full)
activity, negative = cell killing [1, 5]: -11%
activity, negative = cell killing [1, 6]: -1.91%
activity, negative = cell killing [1, 7]: 4.63%
activity, negative = cell killing [1, 8]: 1.73%
Potency (astro): inactive

NCC(O)CC(=O)O (stereo not given)
activity, negative = cell killing [1, 5]: -5.1%
activity, negative = cell killing [1, 6]: -3.38%
activity, negative = cell killing [1, 7]: -5.53%
activity, negative = cell killing [1, 8]: 12.2%
Potency (astro): inactive

CSCCC(N)C(=O)O (stereo not given)
activity, negative = cell killing [1, 5]: -9.94%
activity, negative = cell killing [1, 6]: -6.77%
activity, negative = cell killing [1, 7]: -11.9%
activity, negative = cell killing [1, 8]: -3.8%
Potency (astro): inactive

CC(=O)Nc1ccc(OC(=O)c2ccccc2O)cc1
activity, negative = cell killing [1, 5]: -6.12%
activity, negative = cell killing [1, 6]: -8.68%
activity, negative = cell killing [1, 7]: -14.5%
activity, negative = cell killing [1, 8]: -22.3%
Potency (astro): inactive

C[N+]1(C)[C@@H]2CC(OC(=O)C(O)(c3cccs3)c3cccs3)C[C@H]1[C@@H]1O[C@@H]12 (stereo not given in full)
activity, negative = cell killing [1, 5]: -12.3%
activity, negative = cell killing [1, 6]: 0.442%
activity, negative = cell killing [1, 7]: -24.6%
activity, negative = cell killing [1, 8]: -20.7%
Potency (astro): inactive

CC(O)[C@@H]1NC(=O)[C@H](Cc2ccccc2)NC(=O)[C@H](C(C)O)NC(=O)[C@H](CCCCN)NC(=O)[C@H](Cc2c[nH]c3ccccc23)NC(=O)[C@H](Cc2ccccc2)NC(=O)[C@H](Cc2ccccc2)NC(=O)[C@H](CC(N)=O)NC(=O)[C@H](CCCCN)NC(=O)[C@@H](NC(=O)CNC(=O)[C@H](C)N)CSSC[C@@H](C(=O)O)NC(=O)[C@H](CO)NC1=O (stereo not given in full)
activity, negative = cell killing [1, 5]: -13.9%
activity, negative = cell killing [1, 6]: -20.3%
activity, negative = cell killing [1, 7]: -21.3%
activity, negative = cell killing [1, 8]: -3.11%
Potency (astro): inactive

CC(=O)Oc1cc(C(F)(F)F)ccc1C(=O)O
activity, negative = cell killing [1, 2]: -16.9%
activity, negative = cell killing [1, 3]: -19.3%
activity, negative = cell killing [1, 4]: -15.7%
activity, negative = cell killing ([1]; at 21.3 µM (top of the series), tumour line A): -29%
Potency (astro): inactive

CC(C)(C)CC(C)(C)c1cc(Cc2cc(C(C)(C)CC(C)(C)C)cc(-n3nc4ccccc4n3)c2O)c(O)c(-n2nc3ccccc3n2)c1
activity, negative = cell killing [1, 5]: -3.94%
activity, negative = cell killing [1, 6]: -1.11%
activity, negative = cell killing [1, 7]: -36.5%
activity, negative = cell killing [1, 8]: -23.5%
Potency (astro): inactive

CC1(C)S[C@@H]2[C@H](NC(=O)C3(N)CCCCC3)C(=O)N2[C@H]1C(=O)O
activity, negative = cell killing [1, 5]: -3.31%
activity, negative = cell killing [1, 6]: -4.88%
activity, negative = cell killing [1, 7]: -7.56%
activity, negative = cell killing [1, 8]: -20.1%
Potency (astro): inactive

CC[C@@H]1/C=C(\C)C[C@H](C)C[C@H](OC)[C@H]2O[C@@](O)(C(=O)C(=O)N3CCCC[C@H]3C(=O)O[C@H](/C(C)=C/[C@@H]3CC[C@@H](Cl)[C@H](OC)C3)[C@H](C)[C@@H](O)CC1=O)[C@H](C)C[C@@H]2OC
activity, negative = cell killing [1, 5]: -7.85%
activity, negative = cell killing [1, 6]: -16.3%
activity, negative = cell killing [1, 7]: -14.1%
activity, negative = cell killing [1, 8]: -18.5%
Potency (astro): inactive

O=C(O)[C@@H]1C[C@H](CP(=O)(O)O)CCN1
activity, negative = cell killing [1, 5]: -4.93%
activity, negative = cell killing [1, 6]: -11.9%
activity, negative = cell killing [1, 7]: -21.2%
activity, negative = cell killing [1, 8]: -14%
Potency (astro): inactive

O=C(O)CCC/C=C\C[C@@H]1[C@@H](/C=C/[C@@H](O)COc2cccc(C(F)(F)F)c2)[C@H](O)C[C@@H]1O
activity, negative = cell killing [1, 5]: -0.927%
activity, negative = cell killing [1, 6]: 2.71%
activity, negative = cell killing [1, 7]: -17.8%
activity, negative = cell killing [1, 8]: 3.43%
Potency (astro): inactive

C=O
activity, negative = cell killing [1, 5]: -5.16%
activity, negative = cell killing [1, 6]: -12.4%
activity, negative = cell killing [1, 7]: -10.6%
activity, negative = cell killing [1, 8]: 0.841%
Potency (astro): inactive

O=C(O)c1ccc(NC2OC[C@@H](O)[C@H](O)[C@H]2O)cc1 (stereo not given in full)
activity, negative = cell killing [1, 5]: -2.93%
activity, negative = cell killing [1, 6]: 0.684%
activity, negative = cell killing [1, 7]: -26.5%
activity, negative = cell killing [1, 8]: -13.1%
Potency (astro): inactive

NCC[C@H](O)C(=O)N[C@@H]1C[C@H](N)[C@@H](O[C@H]2O[C@H](CN)CC[C@H]2N)[C@H](O)[C@H]1O[C@H]1O[C@H](CO)[C@@H](O)[C@H](N)[C@H]1O
activity, negative = cell killing [1, 5]: -11.6%
activity, negative = cell killing [1, 6]: -8.34%
activity, negative = cell killing [1, 7]: -19.6%
activity, negative = cell killing [1, 8]: -19.9%
Potency (astro): inactive
